Assay outcomes: PubChem BioAssay, National Center for Advancing Translational Sciences (NCATS)
Rows were chosen to be rich in hits. Some 4.7% of all compounds tested hit in one or more screens of this group.
D1 potentiator: human D1 dopamine receptor positive modulation. P21728. HEK293 TREx D1 cells, calcium flux, dopamine EC20 potentiation. potentiation, % at 10 µM. 360,000 tested, 0.036% active. AID 504651; in the data active means potentiation above about 30%
TRHR ag: activates the human TRH receptor. TRHR cells, calcium flux fluo-8, FDSS agonist mode. 360,000 tested, 0.18% active. P34981. activation, % at 2 µM
Target sequence (P34981 whole entry, looked up): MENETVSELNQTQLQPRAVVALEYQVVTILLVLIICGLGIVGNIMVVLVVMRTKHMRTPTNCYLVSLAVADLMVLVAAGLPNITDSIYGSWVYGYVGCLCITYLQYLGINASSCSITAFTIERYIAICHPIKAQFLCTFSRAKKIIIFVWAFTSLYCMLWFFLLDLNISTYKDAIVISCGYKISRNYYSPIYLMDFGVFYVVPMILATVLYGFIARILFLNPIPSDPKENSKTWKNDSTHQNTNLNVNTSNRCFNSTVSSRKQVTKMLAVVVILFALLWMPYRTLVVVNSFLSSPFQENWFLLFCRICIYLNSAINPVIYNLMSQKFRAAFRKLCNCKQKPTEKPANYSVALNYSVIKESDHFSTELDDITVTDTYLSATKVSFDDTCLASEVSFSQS
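Agonist-mode FDSS calcium read (Ex 480/Em 530, 1 s cycles) in 1536-well TRHR cells with fluo-8 dye, after 10-cycle baseline and 23 nL compound addition; TRH at EC20 (10 nM final) added afterwards for the enhancer phase.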
TRHR enhancer: allosteric enhancers of human TRH receptor; P34981; TRHR cells, fluo-8 calcium fluorescence, EC20 TRH enhancement; enhancement, % at 2 µM; 360,000 tested, 0.66% active; AID 493056; in the data active means enhancement above about 30%
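TRHR-expressing cells loaded with fluo-8 calcium dye were read kinetically (ex 480/em 530) during compound addition, then stimulated with an EC20 of TRH (10 nM final). Enhancement of the Gq-mediated intracellular calcium response was scored.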
D1 agonist: agonists of human D1 dopamine receptor; P21728; activation, % at 2 µM; AID 504660; HEK293 T-REx D1 cells, calcium flux, agonist mode; 360,000 tested, 1% active
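Tetracycline-induced HEK293 TREx D1 cells, force-coupled to calcium signalling, were dye-loaded with a no-wash calcium kit. Compound was pin-added after a 10 s baseline. Fluorescence was read kinetically at 1 cycle/s for 180 s, with calcium rises flagged as agonism.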
D1 antagonist: antagonists of human D1 dopamine receptor; HEK293 TREx D1 cells, calcium flux, dopamine EC80; hits give low values; activity change, negative = inhibition, % at 10 µM; 360,000 tested, 3.2% active; AID 504652; in the data active means activity change below about -30%
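Calcium flux readout: force-coupled, inducible Hek293 Trex D1 line, cells induced overnight at 30 C with tetracycline, dye-loaded 30–90 min at RT. Antagonism scored against EC80 dopamine challenge given 180 s after compound.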
Of the large screens only hits and unclear results are named; the others gave an inactive call; ! = not active in a repeat. Unless noted, no stated cut-off is given here; in the data, active means activation above about 30%; inactive means the rest.

CCc1ccc(NC(=O)c2ccc(F)c(S(=O)(=O)N3CCN(c4ccc(OC)cc4)CC3)c2)cc1	D1 antagonist -45
Cc1ccc(S(=O)(=O)NCC2CCC(C(=O)NCc3ccccn3)CC2)cc1 (stereo not drawn)	none
Fc1cccc(Cl)c1Cn1nnc(-c2ccc3c(c2)OCO3)n1	none
COc1ccc(C(CCNCc2ccc(OC)c(OC)c2)c2ccc(F)cc2)cc1 (stereo not drawn)	none
O=C(Cn1c(=O)oc2cc(S(=O)(=O)N3CCCCC3)ccc21)NCc1ccc(F)cc1	D1 agonist 41, D1 antagonist -37
O=C(Nc1ccc2ccccc2c1)c1ccccc1O	D1 antagonist -34
O=C(COC(=O)c1cc(=O)[nH]c2ccccc12)Nc1nccs1	none
COc1cc(Cl)c(C)cc1NC(=O)c1nn(-c2ccc(C)cc2)c(=O)n(C)c1=O	D1 antagonist -98
COc1ccc(-n2c(O)c(/C=N/NS(=O)(=O)c3ccc(C)cc3)c3ccccc3c2=O)cc1OC	D1 agonist 53
CCc1ccccc1NC(=O)COc1cccc(-n2cnnn2)c1	D1 agonist 44 (no result: D1 potentiator)
O=C(CCn1ccc2cc(S(=O)(=O)N3CCCC3)ccc21)NCc1cccc(F)c1	D1 antagonist -33!
CC(C)(C)NNC(=S)Nc1cccc(C(F)(F)F)c1	TRHR enhancer 31.6
O=C(NCc1cccs1)c1ccc2c(=O)n3nc(Nc4ccccc4)sc3nc2c1	none
CC(OC(=O)CSc1ccc([N+](=O)[O-])cc1)C(=O)NCc1ccccc1 (stereo not drawn)	D1 antagonist -55
Cc1ccc(NC(=O)Cn2nnc(-c3ccccc3)n2)c(C)c1	none
COc1ccc(-c2nnc(SCC(=O)NCc3ccccc3)nc2-c2ccc(OC)c(OC)c2)cc1OC	none
Cc1ccccc1CNC(=O)c1ccc2[nH]c(C)c(C)c2c1	none
O=C(Oc1ccc2c(c1)O/C(=C\c1ccncc1)C2=O)c1cccs1	D1 agonist 36.6
COc1cccc(NC(=O)Cn2cnc3c(nc4n3CCCCC4)c2=O)c1	none
Cc1cccc(N2CCN(C(=O)Cn3nc(Cc4cccnc4)c4ccccc4c3=O)CC2)c1C	none
CN(C)c1ccc(/C=N/NC(=O)c2ccc3c(c2)OCO3)cc1	D1 antagonist -30
N#C/C(=C\c1ccc[nH]1)C(=O)Nc1ccccc1Cl	none
CC(NC(=S)Nc1ccc(OC(F)F)c(Cl)c1)C(C)(C)C (stereo not drawn)	D1 antagonist -88
COCCNC(=O)C(=O)Nc1ccc2nc3n(c(=O)c2c1)CCCCC3	D1 antagonist -52
Cc1cccc(NS(=O)(=O)c2ccc(C(=O)NCC3CCCO3)cc2)c1C (stereo not drawn)	none
CCC(C)NC(=O)c1ccc2c(c1)nc1n2CCCCC1 (stereo not drawn)	none
Cc1cccc(NC(=O)CSc2nc3c([nH]c4ccccc43)c(=O)n2-c2ccc(F)cc2)c1C	D1 antagonist -33
Cc1cc(C)cc(-n2ccn(CC(=O)Nc3ccccc3C(F)(F)F)c(=O)c2=O)c1	none
O=C(Cn1cnc2c(nnn2-c2ccccc2)c1=O)NCc1ccc(F)cc1	D1 antagonist -60
CC(=O)N(/N=C1\Sc2ccccc2C1=O)c1ccccc1	D1 antagonist -44
CCc1c(C)sc(NC(=O)CN2CCN(C(=O)c3ccco3)CC2)c1C(=O)OC	D1 agonist 59
CCCCOc1ccc(C2c3c(oc4ccccc4c3=O)C(=O)N2c2nc(C)c(C(=O)OCC)s2)cc1OC (stereo not drawn)	D1 antagonist -31
COc1ccc(-c2onc(C)c2C)cc1S(=O)(=O)Nc1cc(Cl)ccc1C	none
COc1ccc(NC(=O)c2cccc(N3C(=O)C4C5CCC(C5)C4C3=O)c2)cc1 (stereo not drawn)	D1 antagonist -80
Cc1cc(/C=C2\C(=N)N3N=C(c4ccco4)SC3=NC2=O)c(C)n1Cc1ccccc1	D1 agonist 38, D1 antagonist -39
CCOc1ccc(C(=O)N(Cc2nc(-c3cccc(C)c3)no2)C(C)C)cc1	D1 agonist 47
COc1ccc(NC(=O)Nc2ccc(F)cc2)cn1	none
COc1cc(S(=O)(=O)N(Cc2ccccn2)Cc2ccccc2Cl)ccc1-n1cnnn1	none
CN(C)CCCN(C(=O)c1ccc(C(=O)c2ccccc2)cc1)c1nc2c(F)cccc2s1	none
COc1ccc(Cn2cc(S(=O)(=O)c3ccc(Cl)cc3)c(=O)c3cc4c(cc32)OCO4)cc1	D1 antagonist -41.8
C=C[C@@H]1c2ccccc2N(S(=O)(=O)c2ccc(C)cc2)[C@H](c2ccc(OC(C)=O)cc2)C1(C#N)C#N	none
C/C=C/C(=O)OCC(=O)Nc1ccc(SC(F)F)cc1	D1 antagonist -33
Cc1cccc(OCC(=O)O/N=C(\N)c2ccc(Cl)cc2)c1	D1 antagonist -43
Cc1ccc(S(=O)(=O)c2nc(S(=O)(=O)c3ccc(C)cc3)c(NCCCOC(C)C)s2)cc1	none
O=C(Nc1ccc(F)cc1F)c1ccc(-n2cnc3cccnc32)cc1	none
C/C=C(\C)C(=O)Nc1cccc(C2=NOC3(C2)C[C@H](C(N)=O)N(C(=O)CC#N)C3)c1 (stereo partly drawn)	D1 antagonist -48
COc1ccccc1OCCn1c(C(C)Oc2ccccc2)nc2ccccc21 (stereo not drawn)	none
O=C(O)c1ccc(CSc2nnnn2-c2ccc(F)cc2)cc1	D1 antagonist -31
CCc1nnc(NS(=O)(=O)c2ccc(NC(=S)NC(=O)c3ccc(Br)cc3)cc2)s1	TRHR enhancer 34.9
CC(C)Cc1ccc(C(C)C(N)=NCCc2ccccc2)cc1 (stereo not drawn)	D1 agonist 30.3
Cc1cccc(-c2noc(-c3ccc4c(c3)OCO4)n2)c1	D1 antagonist -45
Cc1ccccc1-c1ccnc2[nH]n(-c3ccccc3)c(=O)c12	D1 antagonist -37!
CCCNC(=O)CSc1ccc(S(=O)(=O)N2CCCC2)cn1	D1 antagonist -34
O=C(Nc1ccc(N=Nc2ccccc2)cc1)c1ccccc1Cl	none
Cc1cc(OCC(=O)Nc2c(C(=O)c3ccccc3)oc3ccccc23)cc(C)c1Cl	none
Cc1nn(C)c(=O)c(N)c1-c1cc(-c2ccc(Cl)c(Cl)c2)n[nH]1	D1 antagonist -47
COc1ccc(C(=O)Nc2ccc(-c3nc4ncccc4o3)cc2C)cc1Br	none
Cc1ccc(S(=O)(=O)c2cn(Cc3cccc(C)c3)c3cc4c(cc3c2=O)OCO4)cc1	none
O=c1cc(Nc2ccc3c(c2)OCCO3)[nH]c(=O)n1C1CCCCC1	none
Cc1cc(C)cc(CSc2ccc(S(=O)(=O)N3CCCC3)cn2)c1	none
Cc1nn(CCC(=O)Nc2ccc(Cl)cc2)c(C)c1S(=O)(=O)N1CCCCC1	none
